High-throughput results from PubChem BioAssay.
This is a sample that favours compounds with a hit; in the whole collection about 1.3% have one here.
Rpn11 block – Rpn11 (PSMD14) deubiquitinase inhibitors, primary screen, biochemical, fluorescence polarization, uHTS | human 26S proteasome, Ub4-pepOG fluorescence polarization; 20S core pre-blocked with epoxomicin | calls only at 20 µM | 360,000 tested, 0.59% active | AID 588493, 2011;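 active means inhibition at 20 µM, scaled to each plate's controls, above about 33%, limit read from the data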
Neddylation inh – inhibitors of cullin neddylation, primary screen, biochemical, TR-FRET, uHTS, NAE and Ubc12; NEDD8-conjugating enzyme Ubc12 (Homo sapiens) + NEDD8-activating enzyme E1 regulatory …; inhibition, % at 25 µM; 360,000 tested, 0.58% active; in the data active means inhibition above about 36%
PKA-R2B act – activators of PKA-R2B holoenzyme, primary screen, biochemical, fluorescence polarization, Cy5-IP20, human. activation, % at 11.4 µM. AID 504700, 2011. PKA-R2B holoenzyme dissociation; R2B truncated from residue 108, S112A mutant; 0% DMSO only, 100% 113 µM cGMP. cAMP-dependent protein kinase catalytic subunit beta (Homo sapiens) + cAMP-dependent …. 340,000 tested, 0.079% active;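 active means activation above a cutoff set at the mean over all compounds plus 3 SD, cut at about 18% in these data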;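 further: higher means more holoenzyme dissociation and a rise in polarization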
PKA-R1A activ – activators of PKA-R1A holoenzyme, primary screen, biochemical, fluorescence polarization, Cy5-IP20, bovine R1A, mouse PKAc | cAMP-dependent protein kinase type I-alpha regulatory subunit (Bos taurus) + … | PKA-R1A dissociation; scaled: DMSO 0%, 113 µM cGMP 100% | activation, % at 11.4 µM | 340,000 tested, 0.083% active;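 active means percent activation above the mean of all tested compounds plus 3 SD, cut at about 19% in these data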;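 further: higher means more PKAc released from R1A so a rise in polarization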
Rpn11 inh conf – Rpn11 (PSMD14) deubiquitinase inhibitors, confirmation, biochemical, fluorescence polarization, single concentration; AID 602318, 2012; inhibition, % at 20 µM; shares compounds with Rpn11 block; 1,900 tested, 29% active; purified human 26S proteasome, Ub4-pepOG fluorescence polarization; proteasome pretreated with epoxomicin
MMP-2 inh – MMP-2 enzyme inhibition, confirmation, counter-screen for RPN11 inhibitor project, biochemical, fluorescence, single concentration; inhibition, % at 20 µM; shares compounds with Rpn11 block; 1,900 tested, 4% active; recombinant MMP-2, FRET peptide cleavage fluorescence; AID 602330, 2012;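 further: human MMP-2 activated beforehand with APMA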
Thrombin FP – bovine thrombin protease inhibition, confirmation, counter-screen for Rpn11 inhibitor project, biochemical, fluorescence polarization, single concentration. bovine thrombin cleavage of Ub4-pepOG. inhibition, % at 20 µM. shares compounds with Rpn11 block. 1,900 tested, 13% active. AID 602333, 2012;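 active means mean inhibition at least 40% at 20 µM, or signal 3 deviations below plate average, so some actives read negative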;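 further: plate controls were thrombin with DMSO for no effect and buffer wells lacking thrombin for full effect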
Target sequence (P00735 whole entry, looked up): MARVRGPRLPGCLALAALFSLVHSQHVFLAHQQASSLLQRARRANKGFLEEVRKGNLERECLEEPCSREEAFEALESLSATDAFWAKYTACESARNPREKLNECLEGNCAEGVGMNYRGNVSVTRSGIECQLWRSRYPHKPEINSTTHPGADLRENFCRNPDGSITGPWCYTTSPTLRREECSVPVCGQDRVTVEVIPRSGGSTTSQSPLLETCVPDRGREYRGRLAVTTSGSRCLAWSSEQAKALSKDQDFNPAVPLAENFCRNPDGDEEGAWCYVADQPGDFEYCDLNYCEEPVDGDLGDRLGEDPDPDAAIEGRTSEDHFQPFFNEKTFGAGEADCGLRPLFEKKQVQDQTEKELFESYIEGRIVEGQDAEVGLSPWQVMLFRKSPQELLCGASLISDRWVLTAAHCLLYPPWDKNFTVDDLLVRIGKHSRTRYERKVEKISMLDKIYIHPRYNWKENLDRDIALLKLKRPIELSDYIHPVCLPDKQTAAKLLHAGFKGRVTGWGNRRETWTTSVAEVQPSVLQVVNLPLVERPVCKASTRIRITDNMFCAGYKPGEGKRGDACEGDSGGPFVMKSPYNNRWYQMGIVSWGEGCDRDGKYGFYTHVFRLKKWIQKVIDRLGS
Active calls of the source: *; i = inactive; · = not tested or not shown; + = active, no number. Unless noted, no stated cut-off is given here; in the data, active means inhibition above about 40%; inactive means the rest.

SMILES	Rpn11 block	Neddylation inh	PKA-R2B act	PKA-R1A activ	Rpn11 inh conf	MMP-2 inh	Thrombin FP
O=C(O)c1cccc(Nc2nc3ccccc3nc2NS(=O)(=O)c2ccc(F)cc2)c1	i	21	1	-14	·	·	·
N=C1/C(=C\c2ccc(SCc3ccccc3)o2)C(=O)N=C2SC(CC(=O)N3CCOCC3)=NN12	+	-4	3	-6	8	-4	-4
CC(=O)N1CCOCCOCCN(C(C)=O)CCOCC1	i	5	-14	-14	·	·	·
COc1cc(OC)cc(-c2sc3ccc(OC)cc3c2C#CCO)c1	i	-12	-7	-1	·	·	·
Cc1ccsc1/C=C/c1ccc2ccccc2n1	+	31	-7	-3	53*	-21	21
CCC(C)NC(=O)Cn1cnc2sc(C)c(S(=O)(=O)N3CCCCC3)c2c1=O (stereo not drawn)	i	3	4	3	·	·	·
CSCCC(NS(=O)(=O)c1ccccc1F)C(=O)NCc1ccncc1 (stereo not drawn)	i	13	-14	-6	·	·	·
O=C(N[C@@H](Cc1ccccc1)C(=O)NCc1ccc(F)cc1)C1CCNCC1	i	4	-2	7	·	·	·
Cc1nc2ccc(NC(=O)c3ccc(Cl)c(S(=O)(=O)N(C)c4ccccc4)c3)cc2s1	+	i	-7	5	61*	-15	52*
O=C(c1ccnc(Cl)c1)N1CCCC(N2CCN(c3ccccc3F)CC2)C1 (stereo not drawn)	+	0	-7	3	4	-26	-12
CCOC(=O)c1c(C)oc2ccc(O)cc12	+	14	-10	-4	0	-6	4
C/C(=N\NC(=O)c1nnn(-c2nonc2N)c1C)c1ccc(-c2ccccc2)cc1	i	-12	-2	-2	·	·	·
CCOC(=O)c1ccc(NC(=O)CSc2nc3sc(C(=O)O)c(C)c3c(=O)[nH]2)cc1	i	-12	-11	-1	·	·	·
CCCc1cc(=O)[nH]c(SCC(=O)Nc2ccc(Br)cc2Br)n1	i	8	2	-11	·	·	·
COc1cccc(N(C(=O)c2snc(C(N)=O)c2N)C(C(=O)NCC2CCCO2)c2cccs2)c1 (stereo not drawn)	i	35	6	-5	·	·	·
CC1CCCCN1CC(=O)Nc1ccccc1Sc1ccccc1 (stereo not drawn)	i	5	2	-4	·	·	·
Cc1nc2ccc(NC(=O)[C@@H](NC(=O)c3c(F)cccc3F)C(C)C)cc2s1	+	-24	-5	-15	58*	-43	70*
O=C(Nc1ccc2c(c1)CCC2)c1cc(=O)[nH]c2ccccc12	i	8	1	-1	·	·	·
O=C(CCN1C(=O)/C(=C\c2cccs2)SC1=S)Nc1ccccn1	+	-10	-3	0	60*	32	24
CC(C)(C)c1cc(C(F)(F)F)c(C#N)c(=O)[nH]1	+	·	-4	9	5	-22	4
CC(C)NC(=O)c1cc(-c2ccc(F)cc2OC(C)C)n[nH]1	i	11	·	·	·	·	·
CCCCn1nc(C(=O)N2CCN(S(=O)(=O)c3ccccc3)CC2)c2ccccc2c1=O	i	-4	-3	-12	·	·	·
CCn1c(SCC(=O)NNC(=O)c2ccc(C)cc2)nnc1-c1ccncc1	i	-12	0	0	·	·	·
Cc1cccn2c(=O)nc(SCC(=O)c3ccccc3)nc12	i	4	-6	-10	·	·	·
COc1cccc(N2CCN(Cc3nc4scc(-c5ccccc5)c4c(=O)[nH]3)CC2)c1	+	-71	1	-7	12	30	22
SMILES	Rpn11 block	Neddylation inh	PKA-R2B act	PKA-R1A activ	Rpn11 inh conf	MMP-2 inh	Thrombin FP
O=C(NCCO)c1ccc(CSc2nc3ccccc3[nH]2)cc1	i	2	-4	-11	·	·	·
Cc1cc(C)c(-c2nc3ccccc3s2)[nH]1	+	32	4	1	-6	-6	0
Cc1ccc(CNC(=O)CN2C(=O)COc3ccc(S(=O)(=O)N4CCCCC4)cc32)o1	i	2	-3	-15	·	·	·
COc1ccc2cc(/C=C3\SC(=S)NC3=O)c(N3CCOCC3)nc2c1	+	-23	0	-3	48*	25	+
CC1=NN(c2cccc(F)c2)C(=O)/C1=C/c1ccc(N(C)C)cc1	i	0	3	11	·	·	·
CCN(CC)CCOC(=O)c1ccc(N/C=C(/C#N)c2nc(-c3ccc4c(c3)OCO4)cs2)cc1	+	23	1	-16	153*	-152	71*
COc1ccc(O)c(/C=N/NC(=O)c2c(C)nnn2-c2nonc2N)c1	+	2	-12	0	184*	21	26
O=C(O)c1ccc(NC(=S)NC(=O)c2ccc(-c3ccc(Br)cc3)o2)cc1	+	-27	7	4	74*	23	26
N#C/C(=C\c1ccc(OC(=O)c2ccc(Br)s2)cc1)c1nc2ccccc2[nH]1	+	-69	9	7	-8	-13	-22
CCCCC(CC)CNC(=O)C(=O)c1ccccc1NC(C)=O (stereo not drawn)	+	8	-4	-11	-12	-49	-21
COCCCn1c(=O)/c(=C\c2cccc(OC)c2OC)s/c1=C(/C#N)C(=O)Nc1ccc(C(=O)O)cc1	+	-7	1	-3	46*	2	86*
COc1cc(-c2cc(-c3ccc(F)cc3)nc(N)c2C#N)ccc1O	+	25	8	-8	0	-12	-7
CN(C)/N=C/C=C1\CCC/C(=C/c2cccs2)C1=O	+	-24	2	-6	33	-23	17
O=C(CN1c2cccc3cccc(c23)S1(=O)=O)Nc1ccccc1Br	i	13	-7	-12	·	·	·
COc1ccc(F)c(CN2CCC(n3nccc3NC(=O)CCCc3ccccc3)CC2)c1	+	2	1	1	-7	-14	-12
COc1cccc2cc(C(=O)Nc3ccc(F)cc3)c(=Nc3ccc(C(=O)O)cc3)oc12	+	10	1	8	117*	-4	-17
